What all share (test): DAPPL (digital affinity profiling via proximity ligation, sequencing); 10 mM Tris-HCl pH 7.5, 50 mM NaCl, 1 mM DTT, 4% glycerol, room temperature, 30 min; GST-TFs on glutathione beads, 16-mer random dsDNA library, 0.1% formaldehyde crosslink after washing; high values mean tight binding
Holding throughout (details): protein: recombinant; tags: N-terminal GST; dsDNA, one strand shown

One experiment addresses T1, ERF (Homo sapiens, UniProt P50548 1-548).
T1 sequence: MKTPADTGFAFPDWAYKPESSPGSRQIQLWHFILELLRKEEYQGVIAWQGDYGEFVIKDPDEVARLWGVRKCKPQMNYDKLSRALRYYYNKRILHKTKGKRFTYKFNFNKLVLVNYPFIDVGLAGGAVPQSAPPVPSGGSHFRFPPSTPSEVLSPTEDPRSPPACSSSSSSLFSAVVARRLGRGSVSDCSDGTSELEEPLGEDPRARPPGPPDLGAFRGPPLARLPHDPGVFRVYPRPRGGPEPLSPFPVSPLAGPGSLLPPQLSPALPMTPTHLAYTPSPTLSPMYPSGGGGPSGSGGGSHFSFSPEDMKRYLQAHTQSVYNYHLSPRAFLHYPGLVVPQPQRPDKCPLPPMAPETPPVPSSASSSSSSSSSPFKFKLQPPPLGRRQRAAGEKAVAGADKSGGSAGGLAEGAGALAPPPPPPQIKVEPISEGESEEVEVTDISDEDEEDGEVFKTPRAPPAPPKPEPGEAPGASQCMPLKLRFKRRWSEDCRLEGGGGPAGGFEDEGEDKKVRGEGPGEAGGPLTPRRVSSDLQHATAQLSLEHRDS
The method, boiled down: (§1)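 Human transcription factors carrying a GST fusion were produced in yeast, bound to glutathione beads, tagged with DNA barcodes and pooled together with a tag-only sample. Each pool was held with 200 nmole of a random double-stranded 16-mer DNA library in Tris/NaCl/DTT/glycerol buffer for 30 min at room temperature, then washed, crosslinked in 0.1% formaldehyde, proximity-ligated with BsaI/T4 ligase (1 h, 37 °C), PCR-amplified and sequenced on an Illumina NextSeq500. Binding signal is the read frequency of each hexamer for a given factor divided by its frequency in the tag-only sample.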

A further experiment deals with T2, ETV3L (Homo sapiens, UniProt Q6ZN32 1-361).
T2 sequence: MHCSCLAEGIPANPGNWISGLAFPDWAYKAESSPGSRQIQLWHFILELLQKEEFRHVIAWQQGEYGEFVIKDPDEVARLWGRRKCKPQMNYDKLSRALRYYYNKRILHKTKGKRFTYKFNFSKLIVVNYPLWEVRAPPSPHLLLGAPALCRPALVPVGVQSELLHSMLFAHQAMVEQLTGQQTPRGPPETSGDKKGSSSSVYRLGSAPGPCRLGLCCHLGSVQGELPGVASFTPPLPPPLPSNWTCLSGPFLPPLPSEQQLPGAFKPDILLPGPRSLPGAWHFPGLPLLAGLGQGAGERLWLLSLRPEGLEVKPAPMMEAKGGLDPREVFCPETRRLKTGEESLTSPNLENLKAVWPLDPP
The method, boiled down: as §1

In the next experiment the target is T3, ETS2 (Homo sapiens, UniProt P15036 1-469).
T3 sequence: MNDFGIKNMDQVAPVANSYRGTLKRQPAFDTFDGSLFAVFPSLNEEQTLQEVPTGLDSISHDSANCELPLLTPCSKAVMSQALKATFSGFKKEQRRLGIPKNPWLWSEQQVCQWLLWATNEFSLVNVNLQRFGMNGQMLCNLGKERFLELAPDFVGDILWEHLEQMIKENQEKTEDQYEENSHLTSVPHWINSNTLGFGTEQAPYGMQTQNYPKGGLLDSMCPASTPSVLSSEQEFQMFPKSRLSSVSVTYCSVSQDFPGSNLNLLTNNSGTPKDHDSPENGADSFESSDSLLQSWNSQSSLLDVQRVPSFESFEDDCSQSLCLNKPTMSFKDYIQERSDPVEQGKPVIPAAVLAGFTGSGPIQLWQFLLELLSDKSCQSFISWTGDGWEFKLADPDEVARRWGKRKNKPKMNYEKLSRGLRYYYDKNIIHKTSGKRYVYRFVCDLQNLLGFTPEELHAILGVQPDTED
In a few lines: as §1

In another experiment the target is T4, SPDEF (Homo sapiens, UniProt O95238 1-335).
T4 sequence: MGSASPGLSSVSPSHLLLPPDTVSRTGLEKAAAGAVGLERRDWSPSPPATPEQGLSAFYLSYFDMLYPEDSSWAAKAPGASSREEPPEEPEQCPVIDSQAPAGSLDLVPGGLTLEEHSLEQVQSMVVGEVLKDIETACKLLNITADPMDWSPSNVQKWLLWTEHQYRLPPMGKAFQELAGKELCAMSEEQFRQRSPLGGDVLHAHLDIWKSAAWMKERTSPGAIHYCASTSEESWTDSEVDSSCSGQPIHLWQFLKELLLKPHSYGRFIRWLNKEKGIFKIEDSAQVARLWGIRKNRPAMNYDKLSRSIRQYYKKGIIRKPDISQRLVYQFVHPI
The method, boiled down: as §1

In the next experiment the target is T5, ETV7 (Homo sapiens, UniProt Q9Y603 1-341).
T5 sequence: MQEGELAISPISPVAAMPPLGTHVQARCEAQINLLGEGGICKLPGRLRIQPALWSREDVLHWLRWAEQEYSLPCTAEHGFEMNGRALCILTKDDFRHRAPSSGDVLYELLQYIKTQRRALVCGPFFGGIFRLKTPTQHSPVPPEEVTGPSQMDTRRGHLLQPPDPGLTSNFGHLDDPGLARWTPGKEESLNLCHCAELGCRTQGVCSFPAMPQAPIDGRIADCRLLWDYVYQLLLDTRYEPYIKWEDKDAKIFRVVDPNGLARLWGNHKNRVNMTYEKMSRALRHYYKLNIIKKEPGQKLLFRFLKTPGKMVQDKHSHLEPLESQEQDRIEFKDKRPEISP
The method, boiled down: as §1

For the next experiment, the target named is T6, ELF5 (Homo sapiens, UniProt Q9UKW6-2 1-255).
T6 sequence: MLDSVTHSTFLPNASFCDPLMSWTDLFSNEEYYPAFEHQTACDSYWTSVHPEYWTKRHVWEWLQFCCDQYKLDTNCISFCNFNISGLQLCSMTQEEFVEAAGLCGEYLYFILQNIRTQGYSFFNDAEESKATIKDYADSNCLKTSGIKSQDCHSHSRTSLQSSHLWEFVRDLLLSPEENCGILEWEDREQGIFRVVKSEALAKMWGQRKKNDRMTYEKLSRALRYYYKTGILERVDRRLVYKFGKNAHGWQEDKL
In a few lines: as §1

A further experiment concerns the target T7, ETV3 (Homo sapiens, UniProt P41162-2 1-143).
T7 sequence: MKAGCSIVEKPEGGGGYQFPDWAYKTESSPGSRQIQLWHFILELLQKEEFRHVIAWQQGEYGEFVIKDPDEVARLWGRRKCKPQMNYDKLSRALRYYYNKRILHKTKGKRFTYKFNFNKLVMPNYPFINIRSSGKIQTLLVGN
The method, boiled down: as §1

The next experiment deals with ETV6 (Homo sapiens, UniProt P41212 1-452). In a few lines:
as §1

ETV6, sequence (P41212 whole entry): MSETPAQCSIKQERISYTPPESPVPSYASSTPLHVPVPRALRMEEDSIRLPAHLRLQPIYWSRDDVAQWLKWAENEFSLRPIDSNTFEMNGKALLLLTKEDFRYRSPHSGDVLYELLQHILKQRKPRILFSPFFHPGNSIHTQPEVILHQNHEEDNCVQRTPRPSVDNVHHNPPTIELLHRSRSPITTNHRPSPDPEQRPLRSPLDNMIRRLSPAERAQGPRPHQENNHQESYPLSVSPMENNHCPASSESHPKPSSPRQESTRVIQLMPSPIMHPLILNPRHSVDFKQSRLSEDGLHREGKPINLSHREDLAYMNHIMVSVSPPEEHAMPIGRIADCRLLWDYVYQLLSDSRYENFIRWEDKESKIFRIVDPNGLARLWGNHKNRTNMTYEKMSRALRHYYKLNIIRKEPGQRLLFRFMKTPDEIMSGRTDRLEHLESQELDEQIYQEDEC

Consider GCCTCG, for which the binding signal with ERF is 1.14 fold enrichment (6-mer frequency, TF over GST control); with ETV3L it was 1.28 fold enrichment (6-mer frequency, TF over GST control); with ETS2, 1.31 fold enrichment (6-mer frequency, TF over GST control); with SPDEF, 1.19 fold enrichment (6-mer frequency, TF over GST control); with ETV7 it was 1.26 fold enrichment (6-mer frequency, TF over GST control); with ELF5 it was 1.23 fold enrichment (6-mer frequency, TF over GST control). For the same sequence, the binding signal was 1.28 fold enrichment (6-mer frequency, TF over GST control) in the experiment with ETV3 and 1.37 fold enrichment (6-mer frequency, TF over GST control) with ETV6.

With AACTCG, the binding signal with ERF is 1.44 fold enrichment (6-mer frequency, TF over GST control); in the experiment with ETV3L, 1.43 fold enrichment (6-mer frequency, TF over GST control); in the experiment with ETS2 it was 1.31 fold enrichment (6-mer frequency, TF over GST control); in the experiment with SPDEF, 1.31 fold enrichment (6-mer frequency, TF over GST control); in the experiment with ETV7 it was 1.33 fold enrichment (6-mer frequency, TF over GST control); with ELF5, 1.35 fold enrichment (6-mer frequency, TF over GST control). Besides, the binding signal with ETV3 was 1.4 fold enrichment (6-mer frequency, TF over GST control); with ETV6, 1.33 fold enrichment (6-mer frequency, TF over GST control).

On to TTGTTC, for which the binding signal with ERF was 1.63 fold enrichment (6-mer frequency, TF over GST control); in the experiment with ETV3L it was 1.44 fold enrichment (6-mer frequency, TF over GST control); with ETS2, 1.33 fold enrichment (6-mer frequency, TF over GST control); with SPDEF, 1.48 fold enrichment (6-mer frequency, TF over GST control); with ETV7, 1.44 fold enrichment (6-mer frequency, TF over GST control); with ELF5, 1.55 fold enrichment (6-mer frequency, TF over GST control). The binding signal is 1.52 fold enrichment (6-mer frequency, TF over GST control) in the experiment with ETV3 and 1.46 fold enrichment (6-mer frequency, TF over GST control) in the experiment with ETV6.

As for ACATCT, the binding signal is 1.24 fold enrichment (6-mer frequency, TF over GST control) in the experiment with ERF; 1.24 fold enrichment (6-mer frequency, TF over GST control) with ETV3L; 1.27 fold enrichment (6-mer frequency, TF over GST control) with ETS2; 1.26 fold enrichment (6-mer frequency, TF over GST control) with SPDEF; 1.49 fold enrichment (6-mer frequency, TF over GST control) with ETV7; 1.3 fold enrichment (6-mer frequency, TF over GST control) with ELF5. Also, the binding signal with ETV3 was 1.17 fold enrichment (6-mer frequency, TF over GST control); with ETV6 it was 1.29 fold enrichment (6-mer frequency, TF over GST control).

As to CTATTT, the binding signal in the experiment with ERF is 1.63 fold enrichment (6-mer frequency, TF over GST control); with ETV3L, 1.82 fold enrichment (6-mer frequency, TF over GST control); with ETS2, 1.71 fold enrichment (6-mer frequency, TF over GST control); with SPDEF, 1.57 fold enrichment (6-mer frequency, TF over GST control); in the experiment with ETV7, 1.66 fold enrichment (6-mer frequency, TF over GST control); in the experiment with ELF5 it was 1.72 fold enrichment (6-mer frequency, TF over GST control). For the same sequence, the binding signal with ETV3 is 1.63 fold enrichment (6-mer frequency, TF over GST control); in the experiment with ETV6, 1.9 fold enrichment (6-mer frequency, TF over GST control).

Take CATCCT: the binding signal in the experiment with ERF is 1.49 fold enrichment (6-mer frequency, TF over GST control); with ETV3L, 1.69 fold enrichment (6-mer frequency, TF over GST control); in the experiment with ETS2 it was 1.61 fold enrichment (6-mer frequency, TF over GST control); with SPDEF, 2.33 fold enrichment (6-mer frequency, TF over GST control); with ETV7, 1.5 fold enrichment (6-mer frequency, TF over GST control); with ELF5, 2.13 fold enrichment (6-mer frequency, TF over GST control). Besides, the binding signal with ETV3 was 1.86 fold enrichment (6-mer frequency, TF over GST control); in the experiment with ETV6, 1.65 fold enrichment (6-mer frequency, TF over GST control).

On to CCAATT, for which the binding signal was 1.23 fold enrichment (6-mer frequency, TF over GST control) with ERF; 1.24 fold enrichment (6-mer frequency, TF over GST control) with ETV3L; 1.25 fold enrichment (6-mer frequency, TF over GST control) with ETS2; 1.19 fold enrichment (6-mer frequency, TF over GST control) with SPDEF; 1.21 fold enrichment (6-mer frequency, TF over GST control) with ETV7; 1.14 fold enrichment (6-mer frequency, TF over GST control) with ELF5. Further, the binding signal is 1.23 fold enrichment (6-mer frequency, TF over GST control) with ETV3 and 1.24 fold enrichment (6-mer frequency, TF over GST control) in the experiment with ETV6.

For TATAGT, the binding signal was 1.16 fold enrichment (6-mer frequency, TF over GST control) with ERF; 1.06 fold enrichment (6-mer frequency, TF over GST control) with ETV3L; 1.02 fold enrichment (6-mer frequency, TF over GST control) with ETS2; 1.02 fold enrichment (6-mer frequency, TF over GST control) in the experiment with SPDEF; 1.2 fold enrichment (6-mer frequency, TF over GST control) with ETV7; 1.04 fold enrichment (6-mer frequency, TF over GST control) in the experiment with ELF5. Also, the binding signal with ETV3 was 1.06 fold enrichment (6-mer frequency, TF over GST control); with ETV6, 1.09 fold enrichment (6-mer frequency, TF over GST control).

The values above are taken from PMC7862700, “An all-to-all approach to the identification of sequence-specific readers for epigenetic DNA modifications on cytosine”.
